The entries come from a sample that favours hits as a whole.
ALOX15 inhib: 15-hLO (ALOX15) enzyme inhibition. P16050. purified 15hLO-1, xylenol orange hydroperoxide absorbance. Potency, µM (series often up to 57.1 µM), for the others: top-dose activity change, negative = inhibition, hits mostly inhibitors. 74,000 tested, 1.4% active. AID 887; further: nearly all actives have a fitted effect of over 55% in size
Target sequence (P16050 whole entry, looked up): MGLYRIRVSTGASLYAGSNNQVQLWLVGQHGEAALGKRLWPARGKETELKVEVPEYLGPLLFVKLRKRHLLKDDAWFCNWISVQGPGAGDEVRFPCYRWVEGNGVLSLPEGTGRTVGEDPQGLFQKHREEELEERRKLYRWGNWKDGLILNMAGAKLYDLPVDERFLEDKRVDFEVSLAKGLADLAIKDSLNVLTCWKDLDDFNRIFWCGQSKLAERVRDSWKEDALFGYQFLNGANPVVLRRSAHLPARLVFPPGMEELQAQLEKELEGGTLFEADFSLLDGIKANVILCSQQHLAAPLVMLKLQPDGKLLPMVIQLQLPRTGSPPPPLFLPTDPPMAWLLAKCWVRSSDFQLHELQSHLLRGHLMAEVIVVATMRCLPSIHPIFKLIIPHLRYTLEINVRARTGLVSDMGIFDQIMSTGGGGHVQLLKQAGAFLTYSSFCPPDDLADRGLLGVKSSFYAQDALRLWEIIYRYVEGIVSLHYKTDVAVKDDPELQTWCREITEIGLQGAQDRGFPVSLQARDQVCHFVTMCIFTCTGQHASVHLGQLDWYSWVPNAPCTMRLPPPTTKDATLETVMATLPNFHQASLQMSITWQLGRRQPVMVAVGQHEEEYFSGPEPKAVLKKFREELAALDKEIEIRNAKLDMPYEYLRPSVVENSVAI
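Purified human 15hLO-1 (40 nM) in 25 mM Hepes pH 7.5, 0.01% Triton X-100, preincubated 15 min RT with compound, then 50 uM arachidonic acid for 6 min. Hydroperoxide read by ferrous/xylenol orange, 30 min; 573/405 nm absorbance ratio gave progress.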
15-hLO-2 inh: inhibitors of human 15-lipoxygenase 2 (ALOX15B). 110,000 tested, 0.56% active. purified 15hLO-2, xylenol orange hydroperoxide absorbance. Potency, µM (titrated, usually from 57.1 µM), for inactives: at the highest dose activity change, negative = inhibition, hits mostly inhibitors; further: nearly all actives have a fitted effect of over 60% in size
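Read-out: hydroperoxide product oxidises ferrous iron, measured as xylenol orange complex via the 573-to-405 nm absorbance ratio after 30 min. Reaction: 50 nM enzyme, 15 min compound preincubation, 45 uM arachidonic acid, 90 min RT, Hepes pH 7.5 with Triton X-100.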
An asterisk follows results filed as active; ? = inconclusive; . = no result shown; ! = not confirmed by another sample; [ ] = dose if it differs, or a comment. The call rests on the fitted dose curve; in most records, active means well fitted inhibition curve with a large enough effect; inconclusive means small, poorly fitted or top-dose-only effect; inactive means no such curve, though single readings can be large or run the other way. On the % scale 0 is the no-effect control and ±100 the full control effect; potency means the concentration at half of the fitted maximal effect.

SMILES	ALOX15 inhib	15-hLO-2 inh
COc1ccccc1CNc1ccnc(-c2ccccc2OC)n1	13µM*	?
Nc1ccc(N2CCCCCC2)cc1	3.2µM*	13µM*
CCOC(=O)N1CCC(NC(=O)C(CC(C)C)NC(=O)C2CCCCC2)CC1 (configuration not stated)	16µM*	2%
COc1cccc(Nc2ncc3nc(CCc4ccccc4)c(=O)n(C4CC4)c3n2)c1	-15%	-8%
COC(=O)CSc1nc(-c2ccc(C)cc2)c2c(c1C#N)CCCC2	.	2%
COc1ccccc1CNc1ccc(N2CCCCC2)cc1	16µM*	-13%[2.29 µM]
CCc1cc2c(nc1CC)CCN(CC/C(C)=N/OC[C@@H](C)[C@H](OCc1ccccc1)C(C)C)C2	1%[11.4 µM]	.
O=C(/C=C/c1ccc(O)cc1)c1ccccc1O	10µM*	-5%
CCOC(=O)c1ccc(COC(=O)c2ccc3c(c2)-c2ccccc2C3=O)cc1	.	9%
O=[N+]([O-])c1ccc(O)c(NC(=S)Nc2ccccc2)c1	.	-21%
c1ccc(CNC2=NCCCCC2)cc1	6%	1%
c1ccc(-c2nn3c(Cn4nnc5ccccc54)nnc3s2)cc1	?	-18%
COc1ccc(CCNC(=O)c2ccc3nc(-c4ccco4)c(-c4ccco4)nc3c2)cc1OC	7.9µM*	?
CN1CCc2nc(SCCOc3ccccc3)c(C#N)cc2C1	3.2µM*	4%[2.29 µM]
O=c1[nH]c2ccccc2n1CCCSCCCn1c(=O)[nH]c2ccccc21	-2%	-25%
CCCN(CCc1ccccc1)[C@H]1CCc2c(O)cccc2C1	12%	19%
Cc1cc(C)c2c(-c3ccc(-c4ccc(C(F)(F)F)cc4)cc3)cc(=O)oc2c1	.	-16%[0.0915 µM]
Nc1ccc(N(c2ccccc2)c2ccc(N)cc2)cc1	.	0.63µM*
CC(=O)C1=C(C)NC(SCC(=O)c2cc(Cl)ccc2Cl)=C(C#N)C1c1ccco1 (configuration not stated)	4µM*	-23%
C[C@H](N)C(=O)OC(C)(C)Cc1ccc(Cl)cc1	7%	36%
COC(=O)c1ccc2c(c1)C(C)(C)C(/C=C/c1ccc(O)cc1)=[N+]2C	.	-16%[11.4 µM]
CCOC(=O)c1oc2cc(O)ccc2c(=O)c1-c1csc(C)n1	2%	-1%
O=C(O)[C@@H]1[C@@H](C(=O)Nc2ncccn2)[C@@H]2C=C[C@@H]1O2	-2%[11.4 µM]	1%[11.4 µM]
COCCn1c(=O)c(-c2cccs2)nc2cnc(N3CCNCC3)nc21	7%	19%
c1ccc(CNc2ccnc(-c3ccoc3)n2)cc1	-7%	16%
SMILES	ALOX15 inhib	15-hLO-2 inh
Cc1ccccc1-c1nccc(NCc2cccs2)n1	-16%	10%
CSc1ncnc2c1ncn2[C@@H]1O[C@@H](CO)[C@H](O)O[C@@H]1O	-7%[11.4 µM]	9%[11.4 µM]
COc1cccc(-c2nc(NCCN3CCOCC3)c3ccccc3n2)c1	16%	8%
CC1(C)CC(NC(=O)c2ccccc2Cl)CC(C)(C)N1	7%	7%
O=C(Cn1cc2c(n1)CCCC2)N1CCCc2ccccc21	25µM*	-1%
O=C(O)CCN=C1CCCc2ccccc2N1	21%	.
COc1ccc(C(=O)N2CCC3(CC2)CN(CC(C)C)C3)cc1	7%	9%
NC(Cc1ccc(O)c(O)c1)C(=O)O (configuration not stated)	4µM*	18%
COC(=O)c1ccc(C(NC(=O)OCc2ccccc2)/C(F)=C/[C@@H](C)C(=O)NCCO)cc1 (some centres not stated)	5%	2%
OCCN(CCO)c1nc(N2CCCCC2)c2nc(N(CCO)CCO)nc(N3CCCCC3)c2n1	-11%	20µM*!
CCc1ccccc1N1CCN(S(=O)(=O)c2cc(OC)ccc2OC)CC1	-12%	8%
CCNc1ncc2ncc(=O)n(Cc3cccs3)c2n1	6%	3%
CCCn1c(=O)c(C)cn2nc(N)nc12	-10%[25.6 µM]	15%
O=C(/C=C/Nc1ccc(F)c(Cl)c1)c1ccco1	25µM*	6%
COC(=O)[C@H]1CC=C[C@H]2CCN(Cc3ccc(Cl)c(Cl)c3)C(=O)[C@@H]12	.	-14%[0.0915 µM]
CC(C)=CCCC(C)CCO (configuration not stated)	7.9µM*	8%
COC(=O)[C@@H]1O[C@@H](SCCN)[C@@H](O)[C@H](O)[C@H]1O	5%[11.4 µM]	-10%[11.4 µM]
CC1(C)Cc2c(c(N3CCOCC3)nc3sc(-c4ccc(C(=O)O)o4)c(N)c23)CO1	20µM*	.
COc1ccc(Oc2ncc3nc(-c4cn(C)c5ccccc45)c(=O)n(C)c3n2)cc1	7%	4%
COc1cc(CNc2ccc3[nH]c(=O)[nH]c3c2)cc(Br)c1OCC(=O)NC(C)(C)C	.	-10%
O=C(C1CCCN1S(=O)(=O)c1cccc2cccnc12)N1CCc2ccccc21 (configuration not stated)	-2%	-5%
CN1CCN(c2ncc3ncc(=O)n(C[C@H]4CCCO4)c3n2)CC1	9%	2%
N#Cc1ccccc1-c1ccc2ncnc(NCc3cccs3)c2c1	?	-6%
O=C(NCCC[N+]1=CC=N[C@H]1c1ccccc1)N1CCCc2nc(-c3ccc(Br)cc3)ccc21	10%[11.4 µM]	.
COc1ccc(S(=O)(=O)Nc2cc(Sc3ncn[nH]3)c(O)c3ccccc23)cc1	.	4µM*
SMILES	ALOX15 inhib	15-hLO-2 inh
Cc1noc(C)c1-c1nccc(NCc2ccccc2)n1	16µM*	?
O=C(O)[C@@H]1[C@@H](C(=O)NCc2ccncc2)[C@@H]2C=C[C@@H]1O2	0%[11.4 µM]	-3%[11.4 µM]
CC(=O)c1cccc(NC(=O)Nc2cccs2)c1	?	-8%
CSc1ncnc2c1ncn2CC(=O)[C@H]1CC[C@H]2[C@H]3CCC4=CC(=O)CC[C@@]4(C)[C@@H]3CC[C@@]12C	-17%[11.4 µM]	-25%[11.4 µM]
O=C(COC(=O)c1ccccc1)NCc1ccco1	-26%	-10%
CC(C)(CO)[C@H](O)C(=O)NCCCO	1%[25.6 µM]	3%[25.6 µM]
CCCS(=O)(=O)c1c(S(=O)(=O)CCC)c2c(C)cccn2c1C(=O)OC	.	-14%
CCOC(=O)c1c(C)n(-c2ccc(C)cc2)c2c(C(C(C)=O)C(=O)O)c(Br)c(O)c(O)c12 (configuration not stated)	.	-29%
N#C/C(=C/c1ccc(N2CCOCC2)o1)c1ccc(Br)cc1	.	10µM*
N#CC1=C(N)Oc2cc(O)ccc2C1c1ccncc1 (configuration not stated)	.	-1%
CCCn1c(-c2ccc(F)cc2)nc2c(NCC(C)(C)CN(C)C)nc(C)nc21	13µM*	48%
CCOC(=O)C1=C(Cc2ccc(C)cc2)C(=O)c2ccccc2C1=O	.	10µM*
CN(C(=O)c1cc2nc(-c3ccco3)cc(C(F)(F)F)n2n1)C1CCCCC1	10µM*	-5%
CN(C)Cc1ccccc1-c1cncnc1Nc1ccc(F)cc1	-10%	8%
Cc1cccc(NS(=O)(=O)c2cc(C(=O)O)ccc2Cl)c1	1%	.
CCOC(=O)c1c(C)[nH]c2cc(Br)c(O)cc12	-14%	-1%
O=c1cc(O)cc(/C=C\c2ccc(O)c(O)c2)o1	0.79µM*	?
C/C(=N/Nc1nc(C)cc(=O)[nH]1)C(=O)O	45%[11.4 µM]	28%[11.4 µM]
CC(=O)NCCNc1ncncc1-c1ccccc1C	16µM*	?
Cc1cccc(CSc2nncc(=O)[nH]2)c1	15%	-3%

High-throughput results from PubChem BioAssay.
